Consider 30 compounds from PubChem BioAssay (NCATS).

The structures appear in SMILES notation. Results filed as inconclusive are left out. A call without a number means that no potency is given here. Activity calls are given as the source filed them. Calls come from the whole dose curve; as a rule, active = well fitted inhibition curve with a large enough effect; inconclusive = small, poorly fitted or top-dose-only effect; inactive = no such curve, though single readings can be large or run the other way.

The target in the experiment is Retinaldehyde dehydrogenase 3 (Homo sapiens) (UniProt P47895). Briefly: qHTS for Inhibitors of the Aldehyde Dehydrogenase Family (ALDH1A3) Primary screen (AID 2061315). The following applies: ALDH inhibition qHTS; series mostly up to 56 µM.
Take `O=C(N[C@H]1N=C(c2ccccc2F)c2cccc3c2N(CC3)C1=O)c1cc2ccccc2[nH]1`: the Potency result was “inactive”.

In the case of `CC[C@@H]1C[C@H]2CC[C@H](O2)[C@H](C)C(=O)O[C@@H](C)C[C@@H]2CC[C@@H](O2)[C@@H](C)C(=O)O[C@H](C)C[C@H]2CC[C@H](O2)[C@H](C)C(=O)O[C@@H](C)C[C@@H]2CC[C@@H](O2)[C@@H](C)C(=O)O1`, the Potency entry is “inactive”.

As for `CC[C@H]1CN2CC[C@H]1C[C@H]2[C@H](O)c1ccnc2ccc(OC)cc12`, the Potency result was “inactive”.

`CC(=O)O[C@@H]1[C@H]2CC[C@H]3[C@@](C)(O)[C@@H]4C[C@H](O)C(C)(C)[C@@]4(O)[C@H](O)C[C@@]13C[C@@]2(C)O`: the Potency result is “inactive”.

As to `COC(=O)C1(C)CCC(O)C2(C)c3cc(O)c(C(C)C)cc3C(O)C(OC(C)=O)C12` (stereo not given), the Potency entry is “inactive”.

Regarding `COc1ccc(CN(C(=O)[C@@H](N)Cc2c(C)cc(C(N)=O)cc2C)[C@@H](C)c2ncc(-c3ccccc3)[nH]2)cc1C(=O)O`, the Potency result is “inactive”.

`CC(=O)OC[C@]12C[C@H](O)C(C)=C[C@H]1O[C@@H]1[C@H](O)[C@@H](OC(C)=O)[C@@]2(C)[C@]12CO2`: the Potency result was “inactive”.

As to `CC12CCC3C(CCC4(O)CC(O)CCC34C=O)C1(O)CCC2C1=CC(=O)OC1` (stereo not given), the Potency result is “inactive”.

Consider `CC1=CC2(O)/C=C/C(C)(O)C(O)C(O)/C=C/C(=O)OC23C(=O)NC(CC(C)C)C3C1C` (stereo not given), for which the Potency entry is “inactive”.

With `C=C1C[C@]2(O)[C@@]3(C)CCC(=O)C(C)(C)C3=C(O)C(=O)[C@@]2(C)[C@@H]2C(=O)O[C@@](C)(C(=O)OC)C(=O)[C@@]12C`, the Potency entry is “inactive”.

Take `CC1=CC2/C=C(\C)CCC(O)C(O)/C=C/C(=O)OC23C(=O)NC(CC(C)C)C3C1C` (stereo not given): the Potency entry was “inactive”.

As for `CCC(C)(C#N)O[C@@H]1O[C@H](CO)[C@@H](O)[C@H](O)[C@H]1O` (stereo not given in full), the Potency entry was “inactive”.

Take `C=C1C(=O)CC2OC2(C)CC2OC(=O)C(=C)C2C(O)C1OC(=O)/C(C)=C\C` (stereo not given): the Potency result was “inactive”.

With `COCC(C(=O)OC1CC2CCC(C1)N2C)c1ccccc1` (stereo not given), the Potency result was “inactive”.

For `C=CC/C=C\C/C=C\CCCCCCCc1cc(O)cc(O)c1`, the Potency entry was “inactive”.

With `COC[C@]12CN(C)C3C4[C@H](OC)[C@H]1C3(C(OC)C[C@H]2O)[C@H]1C[C@@]2(O)[C@H](OC(=O)c3ccccc3)[C@@H]1[C@]4(O)[C@@H](O)[C@@H]2OC` (stereo not given in full), the Potency entry is “inactive”.

For `CC[C@H]1C[C@@H]2CC[C@@H](O2)[C@@H](C)C(=O)O[C@H](CC)C[C@H]2CC[C@H](O2)[C@H](C)C(=O)O[C@@H](C)C[C@@H]2CC[C@@H](O2)[C@@H](C)C(=O)O[C@H](CC)C[C@H]2CC[C@H](O2)[C@H](C)C(=O)O1`, the Potency result is “inactive”.

On to `CC1=CC2OC3CC(O)[C@](C)([C@@]2(C)C(O)C1=O)[C@]31CO1` (stereo not given in full), for which the Potency entry was “inactive”.

`CCC1=CC2CN3CCc4c([nH]c5ccccc45)[C@@](C(=O)OC)(C2)[C@@H]13`: the Potency entry was “inactive”.

As to `COc1cc(C(=O)O[C@H]2[C@@H]3C=CO[C@@H](O[C@@H]4O[C@H](CO)[C@@H](O)[C@H](O)[C@H]4O)[C@@H]3[C@@]3(CO)O[C@@H]23)ccc1O`, the Potency result was “inactive”.

Regarding `CC(=O)OC[C@]12C[C@H](O)C(C)=C[C@H]1O[C@@H]1[C@H](O)[C@@H](O)[C@@]2(C)[C@]12CO2`, the Potency result is “inactive”.

As for `CCN1C[C@]2(COC)[C@H](O)C[C@H](OC)[C@]34[C@@H]5C[C@]6(O)[C@H](OC(=O)c7ccccc7)[C@@H]5[C@@](O)([C@H]([C@H](OC)[C@H]23)[C@@H]14)[C@@H](O)[C@@H]6OC`, the Potency entry is “inactive”.

Turning to `CCC1(O)CCC2C3CCC4=CC(=O)CCC4C3CCC21CC` (stereo not given), the Potency result is “inactive”.

With `CC(C)(O)[C@H]1O[C@H]2CC[C@@]3(C)[C@@](O)(CC[C@H]4Cc5c([nH]c6ccccc56)[C@@]43C)C2=CC1=O`, the Potency entry is “inactive”.

With `CC(C)C1(OO)C=C2C(=O)CC3C(C)(C(=O)O)CCCC3(C)C2CC1` (stereo not given), the Potency entry is “inactive”.

Regarding `COC1C=CC23c4cc5c(cc4COC2(O)CN(C)C3C1)OCO5` (stereo not given), the Potency result was “inactive”.

For `CC1=C[C@H]2O[C@@H]3[C@H](O)[C@@H](O)[C@](C)([C@@]2(CO)C[C@@H]1O)[C@]31CO1`, the Potency result was “inactive”.

For `O=C(O)CCCCCCNC1c2ccccc2CCc2ccccc21`, the Potency result is “inactive”.

Take `C[C@]12CC[C@H](O)C[C@H]1CC[C@@H]1[C@@H]2[C@H](O)C(=O)[C@]2(C)[C@@H](c3ccc(=O)oc3)CC[C@]12O`: the Potency result is “inactive”.

Consider `CC(=O)O[C@@H]1[C@@H](O)[C@H]2O[C@@H]3C=C(C)[C@@H](O)C[C@]3(CO)[C@]1(C)[C@]21CO1`, for which the Potency result is “inactive”.
